The results in this text go back to PubChem BioAssay (EPA / NIEHS).

A structure can be active in one record and inactive in another. Active and inactive are the calls of the source. The calls were made as follows: active = hit-call score of the fitted dose curve at least 0.9, where 1 is the maximum; inactive = score below 0.9.

The nature of this assay: ATG_Oct_MLP_CIS: Attagene CIS-FACTORIAL HepG2 Assay for human Octamer-Binding Transcription Factor (Oct) (AID 2282993). As to conditions: HepG2 Attagene cis-factorial Oct reporter, mRNA; actives raise or lower the signal. How it is done: ATG_CIS is a cell-based, multiplexed-readout assay that uses HepG2, a human liver cell line, with measurements taken at 24 hours after chemical dosing in a 24-well plate.ATG_Oct_MLP_CIS is one of 52 assay component(s) measured or calculated from the ATG_CIS assay. It is designed to make measurements of mRNA induction, a form of inducible reporter, as detected with fluorescence intensity signals by Reverse transcription polymerase chain reaction (RT-PCR) and Capillary electrophoresis technology.Data from the assay component ATG_Oct_MLP_CIS was analyzed into 1 assay endpoint. This assay endpoint, ATG_Oct_MLP_CIS, was analyzed with bidirectional fitting relative to DMSO as the negative control and baseline of activity. Using a type of inducible reporter, measures of mRNA for gain or loss-of-signal activity can be used to understand the reporter gene at the transcription factor-level as they relate to the gene POU2F1. Furthermore, this assay endpoint can be referred to as a primary readout, because this assay has produced multiple assay endpoints where this one serves a reporter gene function. To generalize the intended target to other relatable targets, this assay endpoint is annotated to the dna binding intended target family, where the subfamily is POU domain protein.
Human liver HepG2 cells are transiently transfected with multiple reporter transcription units (MRTUs) in 6-well plates using FuGene 6 reagent (Roche; 3 ml FuGene/1 mg DNA). The MRTU constructs are regulated by a cis-regulating element (promoter). […] A major difference between the CIS and TRANS system is that in CIS activities of endogenous TFs are measured, whereas the TRANS assay evaluates changes in activities of exogenous, chimeric NR-Gal4 proteins. […] At the end of 24 hour incubation, total RNA was isolated using TriZol reagent (Invitrogen). The isolated RNA is then reverse-transcribed using oligo(dT) primer and Mo-MLV reverse transcriptase (Invitrogen) with DNAse I (Ambion) treatment for 30 min. The one-tenth of the produced cDNA was amplified by PCR using Taq DNA polymerase (Invitrogen) and two reporter sequence-specific primers. The PCR products were fluorescently labeled by primer extension with 6-arboxyfluorescein (6-FAM) 5'-labeled reporter sequence-specific primer (2 min at 95 C, 20 s at 68 C and 10 min at 72 C) and these products were digested with 5U of HpaI (New England Biolabs) for 2h at 37 C. The fragments were purified using Qiaquick PCR columns (Qiagen), analyzed on an ABI 3130xL genetic analyzer (Applied Biosystems) with peak positions identified by using a set of X-rhodamine (ROX)-labeled MapMarker1000 molecular weight standards (BioVentures). The raw capillary electrophoresis data was processed using Attagraph software (Attagene).
Regarding `CC(C)(C)CC(C)(C)c1ccc(O)cc1`, the compound was called inactive.
Usually AC50 stands for the concentration at which the activity in the assay is half-maximal. As to `Nc1ccc(-c2ccc(N)c(Cl)c2)cc1Cl`, the AC50 was 5.49 µM (active).
Consider `CCCCC(CC)CO[N+](=O)[O-]` (stereo not given), for which the outcome was inactive.
As to `O=C(Nc1ccc2[nH]ccc2c1)c1cc2cc(F)ccc2n1Cc1cccc(F)c1`, the AC50 was 11 µM (active).
As for `CC(Br)C(=O)O` (stereo not given), the compound was called inactive.
On to `O=C(O)C(F)(F)C(F)(F)C(F)(F)C(F)(F)C(F)(F)C(F)(F)C(F)(F)C(F)(F)C(F)(F)C(F)(F)F`, for which the call was inactive and the AC50 is 25 µM (active).
Regarding `OCc1ccco1`, the compound was classed as inactive.
With `CC(C)(c1ccc(OCC2CO2)cc1)c1ccc(OCC2CO2)cc1` (stereo not given), the AC50 is 24.9 µM (active).
For the compound `CCCCP(CCCC)CCCC`, the outcome was inactive.
Turning to `CCCCCCCCC(=O)NCc1ccc(O)c(OC)c1`, the call was inactive.
On the same count and under the same terms, the result for `COc1ccc(C=O)cc1` reads “inactive”; that for `Nc1cccc(Cl)c1`, “inactive”; that for `CC1CN1P(=O)(N1CC1C)N1CC1C` (stereo not given), “inactive”.
In the case of `O=C(Cl)c1ccc(Cl)cc1`, the outcome was inactive.
As for `Cc1ccc(N)cc1Cl`, the outcome was inactive.
For the compound `Nc1cccc2ccccc12`, the outcome was inactive.
Regarding `Clc1ccc(COC(Cn2ccnc2)c2ccc(Cl)cc2Cl)cc1` (stereo not given), the compound was called inactive.
As to `ClC1(Cl)C2(Cl)C3(Cl)C4(Cl)C(Cl)(Cl)C5(Cl)C3(Cl)C1(Cl)C5(Cl)C24Cl` (stereo not given), the outcome was inactive.
Same read-out and setting: then `CCOP(=O)(CN(CCO)CCO)OCC`, with “inactive”.
With `C[C@H]1O[C@@H](O[C@H]2[C@@H](O)C[C@H](O[C@H]3[C@@H](O)C[C@H](O[C@H]4CC[C@@]5(C)[C@H](CC[C@@H]6[C@@H]5CC[C@]5(C)[C@@H](C7=CC(=O)OC7)CC[C@]65O)C4)O[C@@H]3C)O[C@@H]2C)C[C@H](O)[C@@H]1O`, the AC50 was 0.592 µM (active).
Still for that read-out and setting: then `CC(=O)c1cc(C(C)(C)C)cc2c1CCC2(C)C`, with 68.3 µM (active).
Regarding `CCOP(=S)(OCC)SCSP(=S)(OCC)OCC`, the outcome was inactive.
In the case of `CC(C)OC(=O)Nc1ccccc1`, the result was inactive.
For the compound `CCOP(=S)(OCC)SCCS(=O)(=O)CC`, the outcome was inactive.
For the compound `O=C(c1ccccc1)C(Cl)Cl`, the AC50 is 25.3 µM (active).
On to `c1ccc(N=NNc2ccccc2)cc1`, for which the AC50 is 117 µM (active).
With `Oc1c(I)cc(I)cc1I`, the AC50 was 34.5 µM (active).
With `CCN1CCC2(CC1)COc1cc3c(cc12)N(C(=O)c1ccc(-c2ccc(-c4nnc(C)o4)cc2C)cc1)CC3`, the compound was called inactive.
Regarding `CCC(=O)C(CC(C)N(C)C)(c1ccccc1)c1ccccc1` (stereo not given), the compound was called inactive.
`CN(CCCC(=O)c1cccnc1)N=O`: the compound was called inactive.
For `O=C/C=C/c1ccccc1`, the compound was called inactive.
Turning to `COC(=O)Cc1ccccc1`, the result was inactive.
In the case of `O=C(O)Cc1ccccc1`, the outcome was inactive.
The same measure, in the same setting: then `O=Cc1cccc(Oc2ccccc2)c1`, with “inactive”.
Still for that read-out and setting: the result for `CN(C)P(=O)(N(C)C)N(C)C` reads “inactive”; that for `O=[N+]([O-])c1c(Cl)c(Cl)cc(Cl)c1Cl`, “inactive”.
As for `CC(C)(c1ccccc1)c1ccc(O)c(C(C)(C)c2ccccc2)c1`, the AC50 was 1.76 µM (active).
Turning to `O=CC=O`, the call was inactive.
Regarding `CNC(=O)O/N=C/C(C)(C)S(C)=O` (stereo not given), the compound was classed as inactive.
